Results filed as inconclusive are left out. The source made the active and inactive calls. The calls were made as follows, unless noted: active = hit-call score of the fitted dose curve at least 0.9, where 1 is the maximum; inactive = score below 0.9.
Assays:
[1] = target: human Vitamin D Receptor (VDR), VDR (gene 7421) (UniProt P11473); assay: ATG_VDR_TRANS: Attagene TRANS-FACTORIAL HepG2 Assay for human Vitamin D Receptor (VDR) (AID 2283022; active = hit-call score of the fitted dose curve at least 0.9, where 1 is the maximum)
Chain of human Vitamin D Receptor (VDR), VDR (gene 7421) (P11473 whole entry, looked up, the tested form may be a part): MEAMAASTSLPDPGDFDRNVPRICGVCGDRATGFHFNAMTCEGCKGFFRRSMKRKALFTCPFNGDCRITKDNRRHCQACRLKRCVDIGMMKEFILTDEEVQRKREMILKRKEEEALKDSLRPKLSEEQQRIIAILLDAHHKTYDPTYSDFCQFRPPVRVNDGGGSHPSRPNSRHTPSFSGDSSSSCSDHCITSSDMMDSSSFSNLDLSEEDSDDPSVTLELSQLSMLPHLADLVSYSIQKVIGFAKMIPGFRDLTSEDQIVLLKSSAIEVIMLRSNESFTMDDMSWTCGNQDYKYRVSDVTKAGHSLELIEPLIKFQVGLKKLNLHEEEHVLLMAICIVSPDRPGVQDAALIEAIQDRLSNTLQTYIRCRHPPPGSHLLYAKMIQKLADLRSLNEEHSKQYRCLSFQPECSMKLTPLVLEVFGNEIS
In short: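 Transactivation by an exogenous VDR-Gal4 chimera in transiently transfected HepG2 cells was measured as reporter transcript level 24 hours after chemical treatment. RT-PCR products were analysed by capillary electrophoresis and fitted in the positive direction relative to DMSO.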

[2] = read-out: E-selectin (Homo sapiens) (UniProt P16581); assay: BSK_3C_Eselectin: BioMAP Diversity Plus: 3C Assay for Eselectin Biomarker Activity (AID 2283015); conditions: primary human endothelial cells (HUVEC); actives raise or lower the signal;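 as to outcome: cell surface E-selectin protein quantified by ELISA 24 h after dosing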
In short: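 E-selectin ELISA readout, fitted bidirectionally relative to DMSO, taken 24 h post-dosing in HUVEC cultures of the 3C system. Overt cytotoxicity tracked with sulforhodamine B staining of parallel wells.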

[3] = read-out: Interleukin-1 alpha (IL1a), IL1A (gene 3552); assay: BSK_BE3C_IL1a: BioMAP Diversity Plus: BE3C Assay for Interleukin-1 alpha (IL1a) Biomarker Activity (AID 2283016); conditions: primary human bronchial epithelial cells; actives raise or lower the signal
In short: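 Human primary bronchial epithelial cells (BE3C system) were dosed with compound and IL-1a measured by ELISA 24 h later. Activity was fitted bidirectionally against DMSO baseline; cytotoxicity was tracked in parallel cultures by SRB total-protein staining.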

[4] = read-out: Monocyte Chemoattractant Protein-1 (MCP1), CCL2 (gene 6347); assay: BSK_3C_MCP1: BioMAP Diversity Plus: 3C Assay for Monocyte Chemoattractant Protein-1 (MCP1) Biomarker Activity (AID 2283017); conditions: primary human endothelial cells (HUVEC); actives raise or lower the signal
In short: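 MCP-1 was measured by ELISA 24 h after dosing in primary HUVEC 3C cultures and fitted in both directions relative to DMSO; cytotoxicity was checked by SRB total-protein staining in parallel wells.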

[5] = read-out: Monocyte Chemoattractant Protein-1 (MCP1), CCL2 (gene 6347); assay: BSK_4H_MCP1: BioMAP Diversity Plus: 4H Assay for Monocyte Chemoattractant Protein-1 (MCP1) Biomarker Activity (AID 2283018); conditions: primary human endothelial cells (HUVEC); actives raise or lower the signal
In short: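 Human umbilical vein endothelial cells (4H system) dosed with chemical; MCP-1 measured by ELISA 24 h after dosing. Bidirectional curve fitting against DMSO negative control as baseline; parallel SRB total-protein staining tracks overt cytotoxicity.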

[6] = read-out: Human Leukocyte Antigen - DR isotype (HLADR), HLA-DRA (gene 3122); assay: BSK_3C_HLADR: BioMAP Diversity Plus: 3C Assay for Human Leukocyte Antigen - DR isotype (HLADR) Biomarker Activity (AID 2283019); conditions: primary human endothelial cells (HUVEC); actives raise or lower the signal;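 as to outcome: ELISA of cell-surface HLA-DR on HUVEC 24 h after dosing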
In short: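 Bidirectional fitting against DMSO was applied to the HLA-DR ELISA signal from human umbilical vein endothelial cells, 24 h post-dose. Cytotoxicity came from parallel SRB total-protein staining; 3C proliferation was counted by SRB at 48 h.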

[7] = read-out: Monokine induced gamma interferon (MIG), CXCL9 (gene 4283); assay: BSK_3C_MIG: BioMAP Diversity Plus: 3C Assay for Monokine induced gamma interferon (MIG) Biomarker Activity (AID 2283021); conditions: primary human endothelial cells (HUVEC); actives raise or lower the signal;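 as to AC50: MIG protein level measured by immunoassay in the treated endothelial cultures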
In short: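 Primary human umbilical vein endothelial cells in the 3C system were exposed to chemical for 24 h, after which MIG was quantified by ELISA. Activity was fitted bidirectionally against DMSO as negative control and baseline.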

[8] = read-out: Matrix Metallopeptidase 1 (MMP1), MMP1 (gene 4312); assay: BSK_BE3C_MMP1: BioMAP Diversity Plus: BE3C Assay for Matrix Metallopeptidase 1 (MMP1) Biomarker Activity (AID 2283024); conditions: primary human bronchial epithelial cells; actives raise or lower the signal
In short: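 Primary human bronchial epithelial cells were dosed with test chemicals, and MMP1 levels were measured by ELISA 24 h later. Data were fitted bidirectionally against DMSO as the negative control and activity baseline.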

[9] = BSK_3C_Vis: BioMAP Diversity Plus: 3C Assay for Morphology Visualization (AID 2283025); conditions: primary human endothelial cells (HUVEC);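 also: fitted both ways so gain or loss versus DMSO counts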
In short: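 Human umbilical vein endothelial cells in the 3C system were imaged by light microscopy 24 h after chemical dosing to record cell morphology. Activity was fitted bidirectionally against DMSO as negative control and baseline; the endpoint serves as a background control.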

[10] = read-out: Pselectin, SELP (gene 6403); assay: BSK_4H_Pselectin: BioMAP Diversity Plus: 4H Assay for Pselectin Biomarker Activity (AID 2283026); conditions: primary human endothelial cells (HUVEC); actives raise or lower the signal
In short: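 Primary human umbilical vein endothelial cells were exposed to test chemical for 24 h, then cell-surface P-selectin was quantified by ELISA. Activity was fitted bidirectionally against DMSO as negative control and baseline.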

[11] = BSK_4H_SRB: Viability Assessment in the BioMAP Diversity Plus: 4H Assay (AID 2283027); conditions: primary human endothelial cells (HUVEC);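 also: cells exposed to compound for 24 h before staining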;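 as to AC50: curves fitted both ways versus DMSO so AC50 may be loss or gain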
In short: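 Human umbilical vein endothelial cells, 24 h after chemical dosing; total protein measured by 0.1% sulforhodamine B staining after 10% TCA fixation, read at 560 nm. Bidirectional fitting against DMSO.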

[12] = BSK_BE3C_SRB: Viability Assessment in the BioMAP Diversity Plus: BE3C Assay (AID 2283028); conditions: primary human bronchial epithelial cells;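 as to AC50: fitted both ways so AC50 may mark signal gain or loss versus DMSO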
In short: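 Cytotoxicity read-out: SRB (0.1%) staining of TCA-fixed (10%) human lung bronchial epithelial cells, absorbance 560 nm, 24 h post-dosing. Curves fitted both directions relative to DMSO.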

[13] = read-out: Thrombomodulin, THBD (gene 7056); assay: BSK_3C_Thrombomodulin: BioMAP Diversity Plus: 3C Assay for Thrombomodulin Biomarker Activity (AID 2283029); conditions: primary human endothelial cells (HUVEC); actives raise or lower the signal
In short: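 Primary human umbilical vein endothelial cells (3C system) were exposed to chemical for 24 h, then thrombomodulin levels were measured by ELISA. Activity was fitted bidirectionally against the DMSO negative control as baseline.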

[14] = read-out: Urokinase-type plasminogen activator receptor (uPAR), PLAUR (gene 5329); assay: BSK_4H_uPAR: BioMAP Diversity Plus: 4H Assay for Urokinase-type plasminogen activator receptor (uPAR) Biomarker Activity (AID 2283030); conditions: primary human endothelial cells (HUVEC); actives raise or lower the signal
In short: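 uPAR level read by ELISA on HUVEC cultures (BioMAP 4H) 24 h post-dosing, analyzed for gain or loss relative to DMSO. Parallel SRB staining assessed overt cytotoxicity.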

[15] = read-out: Vascular endothelial growth factor receptor 2 (Homo sapiens) (UniProt P35968); assay: BSK_4H_VEGFRII: BioMAP Diversity Plus: 4H Assay for Vascular endothelial growth factor receptor 2 (VEGFR2) Biomarker Activity (AID 2283031); conditions: primary human endothelial cells (HUVEC); actives raise or lower the signal;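 as to AC50: cell-surface VEGFR2 protein level quantified by ELISA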
In short: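 Measured by ELISA after 24 h of compound treatment: VEGFR2 on primary human umbilical vein endothelial cells, fitted in both directions relative to DMSO. Parallel cultures received SRB staining (560 nm) for overt cytotoxicity.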

[16] = read-out: Human Leukocyte Antigen - DR isotype (HLADR), HLA-DRA (gene 3122); assay: BSK_BE3C_HLADR: BioMAP Diversity Plus: BE3C Assay for Human Leukocyte Antigen - DR isotype (HLADR) Biomarker Activity (AID 2283032); conditions: primary human bronchial epithelial cells; actives raise or lower the signal
In short: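 Human primary bronchial epithelial cells in the BE3C system were exposed to chemicals for 24 h, after which HLA-DR levels were quantified by ELISA. Activity was fitted bidirectionally, gain or loss of signal, against DMSO as negative control and baseline.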

[17] = read-out: Vascular cell adhesion molecule 1 (VCAM1), VCAM1 (gene 7412); assay: BSK_4H_VCAM1: BioMAP Diversity Plus: 4H Assay for Vascular cell adhesion molecule 1 (VCAM1) Biomarker Activity (AID 2283033); conditions: primary human endothelial cells (HUVEC); actives raise or lower the signal;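 as to outcome: cell-surface VCAM-1 protein measured by ELISA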
In short: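 Primary human umbilical vein endothelial cells were exposed to chemicals for 24 h, after which VCAM-1 was quantified by ELISA. Responses were fitted bidirectionally against DMSO as negative control and activity baseline.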

[18] = read-out: Interferon-gamma inducible Protein 10 (IP10), CXCL10 (gene 3627); assay: BSK_BE3C_IP10: BioMAP Diversity Plus: BE3C Assay for Interferon-gamma inducible Protein 10 (IP10) Biomarker Activity (AID 2283034); conditions: primary human bronchial epithelial cells; actives raise or lower the signal
In short: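 Human primary bronchial epithelial cells were exposed to chemicals for 24 hours, after which IP-10 levels were measured by ELISA. Data were fitted bidirectionally against DMSO, which served as the negative control and activity baseline.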

[19] = BSK_3C_SRB: Viability Assessment in the BioMAP Diversity Plus: 3C Assay (AID 2283023); conditions: primary human endothelial cells (HUVEC);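 also: fitted both ways against DMSO so a hit may be signal rise or drop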
In short: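 Cytotoxicity readout in parallel HUVEC 3C cultures: after 24 h compound exposure, cells fixed with 10% TCA, stained with 0.1% SRB and read at 560 nm. Gain or loss relative to DMSO fitted.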

Chain of E-selectin (Homo sapiens) (P16581 whole entry, looked up): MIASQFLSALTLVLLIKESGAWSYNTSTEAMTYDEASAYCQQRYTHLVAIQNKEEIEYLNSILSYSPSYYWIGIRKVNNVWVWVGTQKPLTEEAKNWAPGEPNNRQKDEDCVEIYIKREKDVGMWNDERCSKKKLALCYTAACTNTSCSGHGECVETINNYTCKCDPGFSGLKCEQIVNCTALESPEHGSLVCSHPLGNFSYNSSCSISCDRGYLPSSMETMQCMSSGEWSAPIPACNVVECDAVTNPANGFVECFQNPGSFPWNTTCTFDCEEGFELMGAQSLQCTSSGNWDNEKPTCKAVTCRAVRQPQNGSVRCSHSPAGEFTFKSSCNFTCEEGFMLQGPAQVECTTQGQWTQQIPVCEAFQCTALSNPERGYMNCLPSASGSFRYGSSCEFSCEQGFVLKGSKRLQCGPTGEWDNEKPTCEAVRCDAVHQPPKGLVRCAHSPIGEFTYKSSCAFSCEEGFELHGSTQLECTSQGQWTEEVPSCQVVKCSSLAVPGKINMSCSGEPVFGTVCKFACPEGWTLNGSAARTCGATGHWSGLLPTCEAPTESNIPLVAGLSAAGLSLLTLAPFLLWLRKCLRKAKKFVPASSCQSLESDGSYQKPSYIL

Q: With CC(C)c1cccc(C(C)C)c1O as the molecule, how does the outcome [1] read?
A: inactive

Q: With CC(C)(C)c1cc(O)ccc1O as the molecule, how does the AC50 [2] read?
A: 31.8 µM (active)

Q: What about the outcome [3] of the same molecule?
A: inactive

Q: And the AC50 [4]?
A: 35.2 µM (active)

Q: What about the outcome [5] of the same molecule?
A: inactive

Q: What about the AC50 [6] of the same molecule?
A: 32.4 µM (active)

Q: What about the AC50 [7] of the same molecule?
A: 37 µM (active)

Q: And the AC50 [8]?
A: 8.5 µM (active)

Q: And the AC50 [9]?
A: 39 µM (active)

Q: What about the AC50 [10] of the same molecule?
A: 20 µM (active)

Q: And the AC50 [11]?
A: 28.1 µM (active)

Q: And the outcome [12]?
A: inactive

Q: And the AC50 [13]?
A: 33.5 µM (active)

Q: And the outcome [14]?
A: inactive

Q: What about the outcome [15] of the same molecule?
A: inactive

Q: And the AC50 [16]?
A: 18.3 µM (active)

Q: What about the AC50 [17] of the same molecule?
A: 23.2 µM (active)

Q: What about the AC50 [18] of the same molecule?
A: 26.9 µM (active)

Q: Which results are given for O=C(Nc1ccc2[nH]ccc2c1)c1cc2cc(F)ccc2n1Cc1cccc(F)c1?
A: AC50 [2]: 10.9 µM (active); AC50 [3]: 10.3 µM (active); AC50 [4]: 8.53 µM (active); AC50 [5]: 5.82 µM (active); AC50 [6]: 7.97 µM (active); AC50 [7]: 10.4 µM (active); outcome [1]: inactive; AC50 [8]: 9.72 µM (active); AC50 [9]: 12.8 µM (active); AC50 [10]: 7.85 µM (active); AC50 [11]: 10 µM (active); AC50 [12]: 6.76 µM (active); outcome [13]: inactive; AC50 [14]: 9.25 µM (active); AC50 [15]: 8.6 µM (active); AC50 [16]: 5.82 µM (active); AC50 [17]: 8.66 µM (active); AC50 [18]: 8.41 µM (active)

Q: For CCC(=O)C(CC(C)N(C)C)(c1ccccc1)c1ccccc1 (configuration not stated), which outcome [2] is on record?
A: inactive

Q: What about the outcome [3] of the same molecule?
A: inactive

Q: What about the outcome [4] of the same molecule?
A: inactive

Q: And the outcome [5]?
A: inactive

Q: And the outcome [6]?
A: inactive

Q: And the outcome [7]?
A: inactive

Q: And the outcome [8]?
A: inactive

Q: And the outcome [9]?
A: inactive

Q: What about the outcome [10] of the same molecule?
A: inactive

Q: And the outcome [11]?
A: inactive

Q: And the outcome [12]?
A: inactive

Q: And the outcome [13]?
A: inactive

Q: And the outcome [14]?
A: inactive

Q: And the outcome [15]?
A: inactive

Q: What about the outcome [16] of the same molecule?
A: inactive

Q: And the outcome [17]?
A: inactive

Q: And the outcome [18]?
A: inactive

Q: For CCSC(C)CC1CC(=O)C(C(CC)=NOC/C=C/Cl)=C(O)C1 (configuration not stated), which outcome [2] is on record?
A: inactive

Q: And the outcome [3]?
A: inactive

Q: And the outcome [4]?
A: inactive

Q: What about the outcome [5] of the same molecule?
A: inactive

Q: And the outcome [6]?
A: inactive

Q: What about the outcome [7] of the same molecule?
A: inactive

Q: And the outcome [8]?
A: inactive

Q: What about the outcome [9] of the same molecule?
A: inactive

Q: What about the outcome [10] of the same molecule?
A: inactive

Q: And the outcome [11]?
A: inactive

Q: What about the outcome [12] of the same molecule?
A: inactive

Q: And the outcome [13]?
A: inactive

Q: And the outcome [14]?
A: inactive

Q: What about the outcome [15] of the same molecule?
A: inactive

Q: What about the outcome [16] of the same molecule?
A: inactive

Q: And the outcome [17]?
A: inactive

Q: What about the outcome [18] of the same molecule?
A: inactive

Q: With O=C(O)CCC(F)(C(F)(F)F)C(F)(F)F as the molecule, how does the outcome [2] read?
A: inactive

Q: What about the outcome [3] of the same molecule?
A: inactive

Q: What about the outcome [4] of the same molecule?
A: inactive

Q: And the outcome [5]?
A: inactive

Q: And the outcome [6]?
A: inactive

Q: What about the outcome [7] of the same molecule?
A: inactive

Q: And the outcome [19]?
A: inactive

Q: What about the outcome [8] of the same molecule?
A: inactive

Q: And the outcome [10]?
A: inactive

Q: And the outcome [11]?
A: inactive

Q: What about the outcome [12] of the same molecule?
A: inactive

Q: And the outcome [13]?
A: inactive

Q: What about the outcome [14] of the same molecule?
A: inactive

Q: And the outcome [15]?
A: inactive

Q: What about the outcome [16] of the same molecule?
A: inactive

Q: What about the outcome [17] of the same molecule?
A: inactive

Q: And the outcome [18]?
A: inactive

From PubChem BioAssay (EPA / NIEHS)
